Source: PubChem BioAssay (Tox21)
Results filed as inconclusive are left out. Entries that show only a call come without a potency. The source made the active and inactive calls. Calls come from the whole dose curve; as a rule, active = well fitted curve in the direction sought with a large enough effect in the repeat runs; inconclusive = weak or mixed curves; inactive = no such curve, though single readings can be large; an effect the other way counts as inactive or inconclusive.

Assays:
[1] = qHTS assay to identify small molecule agonists of the RXR signaling pathway - cell viability counter screen (AID 1159529); conditions: RXR-alpha-bla HEK293T viability, CellTiter-Glo, 16 h; series mostly up to 76.8 µM; note: nearly all actives have a fitted effect of over 50% in size
In short: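 Cell viability is measured by CellTiter-Glo luminescence, 30 min at room temperature, in wells already read for beta-lactamase. Engineered HEK 293T cells (RXR-alpha-UAS-bla) are dosed 16 hr at 37 C. Tetraoctyl ammonium bromide serves as positive control.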

[2] = qHTS assay to identify small molecule antagonists of the retinoid acid receptor (RAR) signaling pathway - cell viability counter screen (AID 1159551); conditions: C3RL4 cells viability, ATP luminescence (CellTiter-Glo), 6 h; series mostly up to 92.4 µM; note: nearly all actives have a fitted effect of over 35% in size
In short: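 Cells (C3RL4) are plated, incubated overnight, dosed with compound in DMSO, then given retinol at 1 uM final. After 6 h at 37 C, CellTiter-Glo is added and luminescence read following 30 min at room temperature.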

[3] = qHTS assay to identify small molecule antagonists of the retinoic acid receptor (RAR) signaling pathway (AID 1159552; note: nearly all actives have a fitted effect of over 50% in size; note: potency is the fitted concentration of half-maximal effect); conditions: C3RL4 RARE luciferase reporter, retinol-stimulated, 6 h; series mostly up to 92.4 µM
In short: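 Quantitative HTS in C3RL4 RARE-luciferase reporter cells. Compounds were added with 1 uM (final) retinol; luminescence was read after 6 hr.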

[4] = qHTS assay to identify small molecule agonists of the retinoic acid receptor (RAR) signaling pathway (AID 1159553); conditions: C3RL4 RARE luciferase reporter, agonist, 6 h; series mostly up to 73.3 µM
In short: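 Seed C3RL4 reporter cells at 1,000 per well and incubate overnight at 37 C. Add compounds in DMSO, incubate 6 hr. Add luciferase reagent, wait 30 min at room temperature, read luminescence.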

## CNC(=O)CSP(=O)(OC)OC
[1]
  Potency: inactive
[2]
  Potency: inactive
[3]
  Potency: inactive
[4]
  Potency: inactive

## O=[N+]([O-])c1ccccc1-c1ccccc1
[1]
  Potency: inactive
[2]
  Potency: inactive
[3]
  Potency: inactive
[4]
  Potency: inactive

## COC(=O)C(C)N(C(=O)c1ccco1)c1c(C)cccc1C (configuration not stated)
[1]
  Potency: inactive
[2]
  Potency: inactive
[4]
  Potency: inactive

## CCC1COC(Cn2cncn2)(c2ccc(Cl)cc2Cl)O1 (configuration not stated)
[1]
  Potency: inactive
[2]
  Potency: inactive
[4]
  Potency: inactive

## O=C(N[C@@H]1N=C(c2ccccc2F)c2cccc3c2N(CC3)C1=O)c1cc2ccccc2[nH]1
[1]
  Potency: inactive
[2]
  Potency: inactive
[3]
  Potency: inactive
[4]
  Potency: inactive

## CCCN
[1]
  Potency: inactive
[2]
  Potency: inactive
[3]
  Potency: inactive
[4]
  Potency: inactive

## CCNc1nc(NC(C)C(C)C)nc(SC)n1 (configuration not stated)
[1]
  Potency: inactive
[2]
  Potency: inactive
[3]
  Potency: inactive
[4]
  Potency: inactive

## CNC(=O)Oc1cc(C)cc(C(C)C)c1
[1]
  Potency: inactive
[2]
  Potency: inactive
[4]
  Potency: inactive

## CC#C[C@]1(O)CC[C@H]2[C@@H]3C[C@H](C)C4=CC(=O)CC[C@]4(C)[C@H]3CC[C@@]21C
[1]
  Potency: inactive
[2]
  Potency: inactive
[3]
  Potency: 13.3 µM (active)
[4]
  Potency: inactive

## CC(Cc1ccc2c(c1)OCO2)NO (configuration not stated)
[1]
  Potency: inactive
[2]
  Potency: inactive
[3]
  Potency: inactive
[4]
  Potency: inactive

## COc1nc(C)nc(NC(=O)NS(=O)(=O)c2ccccc2Cl)n1
[1]
  Potency: inactive
[2]
  Potency: inactive
[3]
  Potency: inactive
[4]
  Potency: inactive

## O=C1C[C@@H]2OCC=C3CN4CC[C@]56c7ccccc7N1[C@H]5[C@H]2[C@H]3C[C@H]46
[1]
  Potency: inactive
[2]
  Potency: inactive
[4]
  Potency: inactive

## CN1[C@@H]2CC[C@H]1CC(O)C2 (some centres not stated)
[1]
  Potency: inactive
[2]
  Potency: inactive
[3]
  Potency: inactive
[4]
  Potency: inactive

## CC(Cc1ccccc1)N(C)Cc1ccco1 (configuration not stated)
[1]
  Potency: inactive
[2]
  Potency: inactive
[3]
  Potency: inactive
[4]
  Potency: inactive
